# The panel holds about 83,000 compounds, 20% with a hit somewhere; the sample as a whole holds those more often.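 Growth was measured after 48 h exposure to one concentration of compound in 96-well plates. Values under 10 count as active.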 A number with no mark means an inactive call. The source made the active and inactive calls.
# Columns and labels:
# Assay in all cases: NCI-60 one-dose screen, 48 h (100 = growth as untreated, 0 = no growth, -100 = all killed)
# Settings in all cases: 10 µM unless noted
# NCI-H23 lung = test system: NCI-H23 lung
# NCI-H226 lung = test system: NCI-H226 lung
# NCI-H322M lung = test system: NCI-H322M lung
# HOP-62 NSCLC = test system: HOP-62 NSCLC
# NCI-H460 lung = test system: NCI-H460 lung
# HOP-92 NSCLC = test system: HOP-92 NSCLC
# NCI-H522 lung = test system: NCI-H522 lung
# A549/ATCC NSCLC = test system: A549/ATCC NSCLC
# 786-0 renal = test system: 786-0 renal
# COLO 205 colon = test system: COLO 205 colon
# DU-145 prostate = test system: DU-145 prostate
# MALME-3M melanoma = test system: MALME-3M melanoma
# MDA-MB-231 breast = test system: MDA-MB-231 breast
# RXF 393 renal = test system: RXF 393 renal
# SF-268 CNS = test system: SF-268 CNS
# SF-295 CNS = test system: SF-295 CNS
# SF-539 CNS = test system: SF-539 CNS
# UACC-257 melanoma = test system: UACC-257 melanoma
# M14 melanoma = test system: M14 melanoma
SMILES,growth (NCI-H23 lung),growth (NCI-H226 lung),growth (NCI-H322M lung) [%],growth (HOP-62 NSCLC),growth (NCI-H460 lung),growth (HOP-92 NSCLC),growth (NCI-H522 lung),growth (A549/ATCC NSCLC),growth (786-0 renal),growth (COLO 205 colon),growth (DU-145 prostate),growth (MALME-3M melanoma),growth (MDA-MB-231 breast),growth (RXF 393 renal),growth (SF-268 CNS),growth (SF-295 CNS),growth (SF-539 CNS),growth (UACC-257 melanoma),growth (M14 melanoma)
COC(=O)c1ccc2c(c1)[n+](=O)c(C(C)=O)c(C(F)(F)F)n2[O-],-62.2% (active),-17.1% (active),66.2,-9.08% (active),-88.8% (active),-57% (active),-80.7% (active),28.6%,-40.5% (active),-100% (active),1.28% (active),-26.4% (active),-4.69% (active),-20.1% (active),-24.8% (active),-45.7% (active),-45.8% (active),-30.3% (active),-23.5% (active)
N#C/C(=C\c1cccc(C#N)c1)c1ccccc1,101%,105%,104,92.9%,104%,120%,95.6%,88.8%,105%,104%,101%,98.9%,102%,108%,99%,99.5%,99.4%,99.2%,
O=C1C=CC(=O)N1c1cccc(Cl)c1,103%,107%,121,101%,111%,76%,69.9%,93%,105%,-6.46% (active),123%,120%,132%,116%,108%,107%,113%,97.1%,114%
COc1cc(/C=C2\COc3ccc(-c4ccccc4)cc3C2=O)cc(OC)c1,70.1%,87.4%,85.9,113%,66.7%,70.3%,39.2%,72%,89.3%,107%,85.8%,101%,95.5%,66.1%,82.3%,68.9%,100%,70.9%,91.9%
C[C@H]1[C@H]2[C@H]3CC[C@@H]4[C@@]5(C)CC[C@H](O)C(C)(C)[C@@H]5CC[C@@]4(C)[C@]3(C)CC[C@]23CO[C@]1(C)[C@@H](C(=O)/C=C\c1ccco1)C3,98.5%,99.7%,88.3,104%,109%,65.4%,87.8%,104%,104%,-2.3% (active),102%,-11.3% (active),82.9%,110%,96.3%,110%,99.7%,-8.91% (active),34.4%
CC[C@]12C=CCN3CC[C@@]4(c5cc(NC(=O)CCC(=O)O[C@H]6CC[C@H]7[C@@H]8CCC9=CC(=O)CC[C@@H]9[C@H]8CC[C@]67C)c(OC)cc5N(C)[C@H]4[C@@](O)(C(=O)OC)[C@@H]1OC(C)=O)[C@@H]32,90.7%,86.5%,91.1,89.3%,77.4%,64.6%,69.9%,74.3%,86%,89.8%,82.2%,98.9%,68.5%,82.7%,74.4%,86.3%,94.8%,76.2%,77.1%
CCc1c2c(nc3ccc(OCc4ccc(B(O)O)cc4)cc13)-c1cc3c(c(=O)n1C2)COC(=O)[C@]3(O)CC,-35.8% (active),-21.4% (active),15.7,-17% (active),2.12% (active),-4.54% (active),-9.3% (active),7.22% (active),-13.7% (active),13.6%,9.26% (active),-7.08% (active),28.8%,-45.5% (active),7.54% (active),1.47% (active),-7.49% (active),-12.2% (active),1.07% (active)
CCc1ccc(-c2cn3ccnc3c(-c3ccc4ncn(Cc5ccccc5)c4c3)n2)cc1,77%,98.5%,99.1,82.1%,58%,63.9%,54.1%,54.6%,61.9%,65.8%,80.9%,115%,56.8%,69.3%,69.5%,48.8%,78.8%,103%,63.6%

# Reference: PubChem BioAssay (NCI)
